Assay results: PubChem BioAssay
The source made the active and inactive calls.

Experiments:
[1] = small molecules captured by biotinylated probe aFSTL3 – biochemical, small-molecule microarray, fluorescence 635/667, stem cell growth factor project, primary screen (AID 1064); details: higher = more signal;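 note: measures binding of the biotinylated anti-FSTL3 antibody to printed compounds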
[2] = binders from COS7 lysate, DM2A8 probe, primary screen, torsin A project, cell lysate, small-molecule microarray, fluorescence 635/667 (AID 1065); details: higher = more signal, COS7 lysate expressing mutant human TOR1A
[3] = small molecules captured by biotinylated probe aFGF2 – biochemical, small-molecule microarray, fluorescence 635/667, stem cell growth factor project, primary screen (AID 1067); details: higher = more signal;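 note: measures binding of biotinylated aFGF2 protein to printed compounds on slides; z-score merges feature fluorescence and signal-to-noise across triplicate slides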
[4] = small molecules captured by biotinylated probe aFGF10 – biochemical, small-molecule microarray, fluorescence 635/667, stem cell growth factor project, primary screen (AID 1071); details: higher = more signal;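 note: score merges 667 nm spot intensity and signal to noise from triplicate slides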
[5] = target: Neurogenic locus notch homolog protein 2 (Homo sapiens) (UniProt Q04721); experiment: small molecules binding Notch2 protein – biochemical, small-molecule microarray, 635 nm fluorescence, stem cell growth factors, primary screen (AID 1073); details: higher = more signal
[6] = target: Pro-neuregulin-1, membrane-bound isoform (Homo sapiens) (UniProt Q02297); experiment: small molecules binding neuregulin-1 protein – biochemical, small-molecule microarray, fluorescence 635/667, psychiatric disease protein project, primary screen (AID 1075); details: NRG1 binding, 635 nm fluorescence, higher = more signal;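 note: score combines 667 nm spot fluorescence with signal to noise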
Sequence of Pro-neuregulin-1, membrane-bound isoform (Homo sapiens) (Q02297 whole entry, looked up, the tested form may be a part, canonical isoform): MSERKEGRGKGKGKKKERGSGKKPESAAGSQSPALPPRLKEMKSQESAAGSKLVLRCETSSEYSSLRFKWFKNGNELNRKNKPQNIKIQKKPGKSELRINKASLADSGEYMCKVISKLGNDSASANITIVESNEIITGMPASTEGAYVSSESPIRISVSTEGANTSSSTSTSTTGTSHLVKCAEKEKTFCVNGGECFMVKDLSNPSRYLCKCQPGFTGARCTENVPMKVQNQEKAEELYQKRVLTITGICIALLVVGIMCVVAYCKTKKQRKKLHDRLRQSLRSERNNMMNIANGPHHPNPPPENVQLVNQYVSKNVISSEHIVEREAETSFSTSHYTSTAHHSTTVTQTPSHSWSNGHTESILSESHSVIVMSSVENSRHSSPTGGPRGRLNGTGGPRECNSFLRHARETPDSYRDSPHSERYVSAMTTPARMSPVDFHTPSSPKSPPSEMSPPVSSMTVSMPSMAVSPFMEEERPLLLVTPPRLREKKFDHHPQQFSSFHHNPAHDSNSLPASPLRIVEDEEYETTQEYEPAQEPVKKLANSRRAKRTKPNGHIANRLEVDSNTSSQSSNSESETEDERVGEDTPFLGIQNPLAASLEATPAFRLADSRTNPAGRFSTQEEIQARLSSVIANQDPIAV

[7] = test system: Neuregulin-1 EGF-like domain; experiment: small molecules binding NRG1 EGF domain – biochemical, small-molecule microarray, 635 nm fluorescence, primary screen (AID 1081); details: higher = more signal;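 note: binding of the protein to compounds printed on small-molecule microarray slides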
[8] = FRG1 expression reporter modulators in myotubes – cell-based, C2C12 myotubes, firefly/Renilla luciferase, luminescence, FRG1 inhibition for FSHD, primary screen (AID 1084); details: FRG1 promoter luciferase, higher = more signal, called active from +8 up or from −8 down
[9] = small molecules captured by biotinylated probe aFST – biochemical, small-molecule microarray, fluorescence 635/667, stem cell growth factor project, primary screen (AID 1086); details: higher = more signal;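 note: score merges 667 nm fluorescence with signal-to-noise of each printed compound spot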
[10] = binders of probe aHhip on microarray, primary screen, stem cell growth factor project, biochemical, small-molecule microarray, fluorescence 635/667 (AID 1087); details: higher = more signal;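 note: score merges spot fluorescence at 667nm with spot signal to noise ratio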
[11] = test system: PRMT1 (protein arginine N-methyltransferase 1); experiment: small molecules binding arginine methyltransferase PRMT1 – biochemical, small-molecule microarray, 635 nm fluorescence, primary screen (AID 1088); details: higher = more signal;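 note: binding of Prmt1 protein to compounds spotted on small-molecule microarray slides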
[12] = growth effects on S. cerevisiae YJM789 – YJM789 clinical isolate, OD600, 24 h, basal, primary screen (AID 1089); details: higher = more signal, called active from +8 up or from −8 down;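 note: growth of clinical yeast isolate S. cerevisiae YJM 789 seeded 1000 cells per well; test concentration not given here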
[13] = S. pombe growth modifiers, basal conditions – strain 972, OD600, 24 h, no modulator, primary screen (AID 1090);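 note: basal condition with compound alone and no growth modifier present; test concentration not given here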; details: S. pombe 972 growth, higher = more signal, called active from +8 up or from −8 down
[14] = budding yeast growth modifiers under rapamycin – strain BY4716, OD600, 96 h, primary screen (AID 1091); note: test concentration not given here; details: S. cerevisiae BY4716 + rapamycin, higher = more signal, called active from +8 up or from −8 down
[15] = target: Torsin-1A-interacting protein 2 (Homo sapiens) (UniProt Q8NFQ8); experiment: small molecules binding lysate-expressed LULL1 – cell lysate, human LULL1 lysate, 635/667 nm fluorescence, primary screen (AID 1092); details: small-molecule microarray, hLULL1 lysate binding, 635 nm fluorescence; higher = more signal;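 note: probe is lysate of COS7 cells overexpressing human LULL1; score merges per-feature 667 nm fluorescence with signal-to-noise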
Sequence of Torsin-1A-interacting protein 2 (Homo sapiens) (Q8NFQ8 whole entry, looked up): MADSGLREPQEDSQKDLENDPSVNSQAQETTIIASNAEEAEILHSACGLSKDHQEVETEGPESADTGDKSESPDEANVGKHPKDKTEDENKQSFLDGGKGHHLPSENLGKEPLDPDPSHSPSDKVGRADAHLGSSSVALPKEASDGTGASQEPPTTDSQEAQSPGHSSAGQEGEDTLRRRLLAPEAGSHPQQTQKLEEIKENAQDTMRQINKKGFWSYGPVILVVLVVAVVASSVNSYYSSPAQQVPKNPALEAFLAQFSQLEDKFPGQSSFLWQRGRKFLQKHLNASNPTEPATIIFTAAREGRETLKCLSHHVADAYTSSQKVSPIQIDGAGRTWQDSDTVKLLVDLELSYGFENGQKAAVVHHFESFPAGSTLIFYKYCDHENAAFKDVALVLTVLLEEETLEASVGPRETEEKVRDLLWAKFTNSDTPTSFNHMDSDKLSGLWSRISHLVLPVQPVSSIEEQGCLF

[16] = optical density change of DRC41 E. coli – strain DRC41, OD650, 24 h, E. coli filamentation project, primary screen (AID 1093);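 note: MC1000 strain lacking acrAB efflux and sulA so SOS filamentation is blocked; test concentration not given here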; details: E. coli DRC41 growth, higher = more signal, called active from +8 up or from −8 down
[17] = probe aLefty2 binding to arrayed compounds – biochemical, biotinylated probe, 635/667 nm fluorescence, primary screen (AID 1094); details: small-molecule microarray, higher = more signal;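 note: score merges spot fluorescence near 667 nm with spot signal-to-noise ratio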
[18] = test system: Noggin (protein binding on small-molecule microarray); experiment: small molecules binding Noggin protein – biochemical, 635/667 nm fluorescence, primary screen (AID 1095); details: 635 nm fluorescence, higher = more signal;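 note: score merges 667 nm feature fluorescence with signal to noise over triplicate slides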
[19] = target: Neurogenic locus notch homolog protein 3 (Homo sapiens) (UniProt Q9UM47); experiment: small molecules binding NOTCH3 protein – biochemical, 635/667 nm fluorescence, primary screen (AID 1096); details: small-molecule microarray, 635 nm fluorescence, higher = more signal
Sequence of Neurogenic locus notch homolog protein 3 (Homo sapiens) (Q9UM47 whole entry, looked up): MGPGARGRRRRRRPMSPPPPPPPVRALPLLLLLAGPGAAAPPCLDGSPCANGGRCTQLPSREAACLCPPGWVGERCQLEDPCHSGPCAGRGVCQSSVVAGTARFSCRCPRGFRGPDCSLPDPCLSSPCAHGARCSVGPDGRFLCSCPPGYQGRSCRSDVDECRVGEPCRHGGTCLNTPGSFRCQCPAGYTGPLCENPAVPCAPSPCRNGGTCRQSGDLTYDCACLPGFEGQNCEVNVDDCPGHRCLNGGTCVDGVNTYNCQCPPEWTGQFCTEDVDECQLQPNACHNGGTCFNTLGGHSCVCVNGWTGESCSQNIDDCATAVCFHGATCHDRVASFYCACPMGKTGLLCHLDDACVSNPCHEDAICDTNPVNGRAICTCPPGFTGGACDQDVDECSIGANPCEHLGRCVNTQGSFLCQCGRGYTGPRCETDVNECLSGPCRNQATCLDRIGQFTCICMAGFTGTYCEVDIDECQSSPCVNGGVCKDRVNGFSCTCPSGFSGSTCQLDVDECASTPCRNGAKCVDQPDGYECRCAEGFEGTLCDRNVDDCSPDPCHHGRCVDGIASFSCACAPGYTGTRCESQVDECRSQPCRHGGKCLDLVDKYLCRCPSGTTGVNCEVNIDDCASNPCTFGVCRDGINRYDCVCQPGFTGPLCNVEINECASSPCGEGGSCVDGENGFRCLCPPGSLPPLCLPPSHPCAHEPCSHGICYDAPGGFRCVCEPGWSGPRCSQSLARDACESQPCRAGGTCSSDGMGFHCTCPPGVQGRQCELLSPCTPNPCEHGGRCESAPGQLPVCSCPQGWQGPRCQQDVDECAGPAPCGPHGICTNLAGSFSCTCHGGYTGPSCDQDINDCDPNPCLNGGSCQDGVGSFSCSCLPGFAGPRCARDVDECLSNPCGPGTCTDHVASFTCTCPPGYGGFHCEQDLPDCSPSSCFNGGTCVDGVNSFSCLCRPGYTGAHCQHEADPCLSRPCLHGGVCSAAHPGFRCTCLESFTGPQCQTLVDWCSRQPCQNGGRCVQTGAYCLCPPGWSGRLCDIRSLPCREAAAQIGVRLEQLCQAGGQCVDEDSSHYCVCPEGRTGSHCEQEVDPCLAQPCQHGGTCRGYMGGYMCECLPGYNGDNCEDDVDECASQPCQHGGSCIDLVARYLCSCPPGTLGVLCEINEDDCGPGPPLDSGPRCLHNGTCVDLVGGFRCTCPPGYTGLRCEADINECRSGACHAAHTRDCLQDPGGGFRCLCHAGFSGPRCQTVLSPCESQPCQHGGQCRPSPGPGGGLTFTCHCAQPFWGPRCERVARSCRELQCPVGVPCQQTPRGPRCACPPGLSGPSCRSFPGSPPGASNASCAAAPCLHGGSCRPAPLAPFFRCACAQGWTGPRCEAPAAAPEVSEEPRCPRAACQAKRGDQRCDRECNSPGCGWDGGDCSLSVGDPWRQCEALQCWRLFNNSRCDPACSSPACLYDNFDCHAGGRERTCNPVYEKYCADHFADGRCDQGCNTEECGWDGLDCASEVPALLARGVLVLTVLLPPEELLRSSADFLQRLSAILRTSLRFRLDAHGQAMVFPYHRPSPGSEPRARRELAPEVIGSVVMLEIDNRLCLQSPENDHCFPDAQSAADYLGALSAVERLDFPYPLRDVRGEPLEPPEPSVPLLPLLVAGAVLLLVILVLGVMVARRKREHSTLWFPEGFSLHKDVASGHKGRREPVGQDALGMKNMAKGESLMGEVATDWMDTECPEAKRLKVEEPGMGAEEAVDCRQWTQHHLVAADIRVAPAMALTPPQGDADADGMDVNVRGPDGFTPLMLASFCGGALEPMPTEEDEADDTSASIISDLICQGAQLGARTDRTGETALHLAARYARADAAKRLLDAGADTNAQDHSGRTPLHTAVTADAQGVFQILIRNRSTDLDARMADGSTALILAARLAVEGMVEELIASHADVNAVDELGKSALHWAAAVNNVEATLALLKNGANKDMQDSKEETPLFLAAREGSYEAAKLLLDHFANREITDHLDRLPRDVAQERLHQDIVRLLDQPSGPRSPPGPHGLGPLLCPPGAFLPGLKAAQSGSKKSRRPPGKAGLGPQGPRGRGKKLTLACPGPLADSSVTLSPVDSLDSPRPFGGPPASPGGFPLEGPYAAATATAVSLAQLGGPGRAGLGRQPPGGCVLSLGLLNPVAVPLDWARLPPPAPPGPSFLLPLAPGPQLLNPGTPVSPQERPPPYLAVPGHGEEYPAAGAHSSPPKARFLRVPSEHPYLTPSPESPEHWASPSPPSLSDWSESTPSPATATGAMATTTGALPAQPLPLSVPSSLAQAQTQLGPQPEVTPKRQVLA

[20] = probe aEGFR binding to arrayed compounds – biochemical, biotinylated probe, 635/667 nm fluorescence, primary screen (AID 1097); details: small-molecule microarray, higher = more signal;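 note: probe is a biotinylated anti-EGFR antibody binding compounds printed on slides; score combines fluorescence near 667 nm and signal to noise of each spot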

Compound: CCOC(=O)C[C@H]1[C@H](OC(=O)Cc2ccc3c(c2)OCO3)[C@@H](NC(=O)c2ccc3ccccc3n2)c2cc(OCCCO)ccc2N1C(=O)Cc1ccc(OC)cc1
- composite z-score [1]: -0.238
- composite z-score [2]: 0.38
- composite z-score [3]: -0.0785
- composite z-score [4]: 0.205
- composite z-score [5]: 0.761
- composite z-score [6]: 1.17
- composite z-score [7]: 0.38
- z-score [8]: -0.876 (inactive)
- composite z-score [9]: 0.447
- composite z-score [10]: -0.0994
- composite z-score [11]: 0.742
- z-score [12]: -2.25 (inactive)
- z-score [13]: 0.154 (inactive)
- z-score [14]: -0.107 (inactive)
- composite z-score [15]: 1.34
- z-score [16]: 0.647 (inactive)
- composite z-score [17]: 0.0071
- composite z-score [18]: 1.25
- composite z-score [19]: 0.55
- composite z-score [20]: -0.103

Compound: COc1ccc([Si](C)(C)[C@@H]2[C@@H](CC(=O)N3CCC[C@H]3CO)O[C@]3(C(=O)N(Cc4cccc(N5CCCCC5=O)c4)c4ccccc43)[C@H]2C)cc1
- composite z-score [1]: -0.398
- composite z-score [2]: 0.887
- composite z-score [3]: -0.116
- composite z-score [4]: 0.411
- composite z-score [5]: 0.0236
- composite z-score [6]: 1.07
- composite z-score [7]: 1.07
- z-score [8]: -0.0792 (inactive)
- composite z-score [9]: -0.015
- composite z-score [10]: -0.0296
- composite z-score [11]: 1.57
- z-score [12]: -0.965 (inactive)
- z-score [13]: -0.388 (inactive)
- z-score [14]: 0.1 (inactive)
- composite z-score [15]: 1.89
- z-score [16]: 0.807 (inactive)
- composite z-score [17]: -0.183
- composite z-score [18]: 0.894
- composite z-score [19]: 0.625
- composite z-score [20]: -0.0828

Compound: Cc1ccccc1C(O)C1C=CC2C(=O)N(c3ccccc3)C(=O)C2N1Nc1ccccc1 (stereo not given)
- composite z-score [1]: 0.457
- composite z-score [2]: 0.573
- composite z-score [3]: 0.133
- composite z-score [4]: 1.15
- composite z-score [5]: 1.61
- composite z-score [6]: 2.18
- composite z-score [7]: 1.31
- z-score [8]: -1.78 (inactive)
- composite z-score [9]: 1.06
- composite z-score [10]: 0.0741
- composite z-score [11]: 1.53
- z-score [12]: 0.555 (inactive)
- z-score [13]: 0.828 (inactive)
- z-score [14]: 0.0369 (inactive)
- composite z-score [15]: 3.42
- z-score [16]: -0.555 (inactive)
- composite z-score [17]: 0.307
- composite z-score [18]: 0.219
- composite z-score [19]: 1.03
- composite z-score [20]: 0.183

Compound: COc1ccc(C(=O)Nc2ccc(CN3C(=O)[C@@]4(O[C@@H](CCn5cc(CCO)nn5)[C@H]([Si](C)(C)c5ccc(OC)cc5)[C@H]4C)c4ccccc43)cc2)cc1
- composite z-score [1]: -0.249
- composite z-score [2]: 0.269
- composite z-score [3]: -0.0613
- composite z-score [4]: 0.462
- composite z-score [5]: 0.534
- composite z-score [6]: 0.587
- composite z-score [7]: 1.16
- z-score [8]: -3.59 (inactive)
- composite z-score [9]: 0.859
- composite z-score [10]: -0.137
- composite z-score [11]: 1.34
- z-score [12]: 0.704 (inactive)
- z-score [13]: -6.58 (inactive)
- z-score [14]: 0.377 (inactive)
- composite z-score [15]: 1.26
- z-score [16]: -0.583 (inactive)
- composite z-score [17]: 0.0868
- composite z-score [18]: 0.926
- composite z-score [19]: 1.11
- composite z-score [20]: -0.0271

Compound: COc1ccc(C#Cc2ccc3c(c2)[C@]2(C(=O)N3)[C@H](C(=O)O)[C@H]3C(=O)O[C@H](c4ccccc4)[C@H](c4ccccc4)N3[C@@H]2c2ccccc2OCCO)cc1
- composite z-score [1]: -1.04
- composite z-score [2]: 0.485
- composite z-score [3]: -0.095
- composite z-score [4]: 0.991
- composite z-score [5]: 1.26
- composite z-score [6]: 0.566
- composite z-score [7]: 1.07
- z-score [8]: 0.205 (inactive)
- composite z-score [9]: -0.515
- composite z-score [10]: -0.583
- composite z-score [11]: 1.54
- z-score [12]: 1.79 (inactive)
- z-score [13]: 0.549 (inactive)
- z-score [14]: 0.705 (inactive)
- composite z-score [15]: 2.2
- z-score [16]: 0.969 (inactive)
- composite z-score [17]: -0.321
- composite z-score [18]: 0.597
- composite z-score [19]: 1.04
- composite z-score [20]: 0.0458
